An excerpt weighted towards active compounds, which were near 3.6% of everything screened.
BoNT-F LC inh: BoNT/F light chain protease inhibitors, primary screen, biochemical, flow cytometry, MLPCN library; Botulinum neurotoxin type F light chain protease (Clostridium botulinum); inhibition, % at 10 µM; 360,000 compounds, 0.22% hits; Multiplex microsphere protease cleavage assay; in the data active means inhibition above about 35%, passing the limit was not always enough; inconclusive means no clear call, values can overlap the other calls; further: plate controls were buffer without enzyme for full effect and enzyme alone for no effect
Anthrax LF inh2: Bacillus anthracis LF protease inhibitors, primary screen, biochemical, multiplex microsphere, MLPCN library; multiplex microsphere protease cleavage assay; inhibition, % at 10 µM; 360,000 compounds, 0.12% hits; AID 588501, 2011; further: plate controls were buffer without enzyme for full effect and enzyme alone for no effect
Target sequence (P15917 whole entry, looked up): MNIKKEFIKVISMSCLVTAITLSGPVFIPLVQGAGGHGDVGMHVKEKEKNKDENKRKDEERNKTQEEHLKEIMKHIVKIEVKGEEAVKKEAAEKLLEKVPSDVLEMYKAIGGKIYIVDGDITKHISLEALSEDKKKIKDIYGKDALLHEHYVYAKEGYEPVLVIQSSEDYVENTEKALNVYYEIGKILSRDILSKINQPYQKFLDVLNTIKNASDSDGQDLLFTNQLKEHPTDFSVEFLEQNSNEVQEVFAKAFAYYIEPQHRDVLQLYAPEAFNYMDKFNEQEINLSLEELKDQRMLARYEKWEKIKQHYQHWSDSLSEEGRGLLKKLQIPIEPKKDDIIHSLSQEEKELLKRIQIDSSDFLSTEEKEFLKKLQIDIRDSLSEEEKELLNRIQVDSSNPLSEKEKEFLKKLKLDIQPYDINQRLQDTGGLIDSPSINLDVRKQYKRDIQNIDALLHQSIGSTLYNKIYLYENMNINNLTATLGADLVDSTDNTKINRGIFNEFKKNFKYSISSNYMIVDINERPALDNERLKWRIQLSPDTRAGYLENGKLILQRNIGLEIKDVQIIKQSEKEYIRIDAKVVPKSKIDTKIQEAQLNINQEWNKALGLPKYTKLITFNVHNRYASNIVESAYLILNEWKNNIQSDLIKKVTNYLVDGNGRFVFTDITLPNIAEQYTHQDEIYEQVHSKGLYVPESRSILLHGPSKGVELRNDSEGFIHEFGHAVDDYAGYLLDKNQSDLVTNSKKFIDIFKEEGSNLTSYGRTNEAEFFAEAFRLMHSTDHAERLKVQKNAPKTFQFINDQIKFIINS
MazEF act: activators of E. coli MazEF toxin-antitoxin RNase, primary screen, biochemical, fluorescence, uHTS; Endoribonuclease toxin MazF (Escherichia coli (strain K12)), P0AE70; FAM/BHQ RNA-DNA oligo cleavage fluorescence, 5 h; activation, % at 20 µM; 350,000 compounds, 0.32% hits; in the data active means activation above about 50%
BoNT-A LC inh2: BoNT/A light chain protease inhibitors, primary screen, biochemical, flow cytometry, MLPCN library. multiplex microsphere protease substrate cleavage. inhibition, % at 10 µM. 360,000 compounds, 0.17% hits. AID 588499, 2011; further: plate controls were buffer without enzyme for full effect and enzyme alone for no effect
Autofluor counter: compound fluorescence in toxin protease inhibitor counterscreen; compound autofluorescence counterscreen, microsphere flow cytometry; stronger effect = higher value; fluorescence intensity (no concentration beside the values); 360,000 compounds, 3.1% hits; in the data active means fluorescence intensity above about 16000; inconclusive means no clear call, values can overlap the other calls
* hit, by the source's call. Unless noted, no stated cut-off is given here; in the data, active means inhibition above about 30%; inconclusive means no clear call, values can overlap the other calls; inactive means below that.

`CCOC(=O)c1ccc2c(c1)nc(COc1ccc(OC)cc1)n2CC` gave BoNT-F LC inh 1, Anthrax LF inh2 -1, MazEF act 2, BoNT-A LC inh2 2 and Autofluor counter 16133*.
For C=CCn1c(C(CCC(C)C)CC(C)(C)O)n[nH]c1=S (stereo not given) the results were BoNT-F LC inh -6, Anthrax LF inh2 0, MazEF act -2, BoNT-A LC inh2 -4 and Autofluor counter 24772*.
For CCN(CC)S(=O)(=O)c1cccc(NC(=O)Nc2cccc(C(F)(F)F)c2)c1 the results were BoNT-F LC inh -11, Anthrax LF inh2 -4, MazEF act 6, BoNT-A LC inh2 -6 and Autofluor counter 21515*.
Screening CC(=O)NC(Cc1cc(C)ccc1C)C(=O)N1CCN(C(=O)Nc2ccc(C(C)=O)cc2)CC1 (stereo not given) returned BoNT-F LC inh -6, Anthrax LF inh2 -4, MazEF act -6, BoNT-A LC inh2 inconclusive and Autofluor counter 17945*.
`Cc1ccc(C2=NS(=O)(=O)N(C)C(C(=O)NCc3ccc4c(c3)OCO4)=C2)cc1` gave BoNT-F LC inh -8, Anthrax LF inh2 -5, MazEF act -11, BoNT-A LC inh2 -1 and Autofluor counter 6503.
`CSc1nncn1/N=C/c1ccc2c(c1)OCO2` gave BoNT-F LC inh -6, Anthrax LF inh2 -2, MazEF act -3, BoNT-A LC inh2 -4 and Autofluor counter 23493*.
CCCCC1CCC(C(=O)Nc2ccccc2)CC1 (stereo not given) was read as BoNT-F LC inh -1, Anthrax LF inh2 -2, MazEF act -4, BoNT-A LC inh2 inconclusive and Autofluor counter 16463*.
CCn1c(CC(=O)Nc2ccccc2C)nnc1SCC(=O)NC1CCCC1 was read as BoNT-F LC inh -5, Anthrax LF inh2 -2, MazEF act 12, BoNT-A LC inh2 -1 and Autofluor counter 5826.
For CCc1nc2oc3ccccc3c(=O)c2c(=O)n1-c1ccc(C)cc1 the results were MazEF act -8.
C[C@@H]1CN([C@@H](C)CO)S(=O)(=O)c2ccc(Br)cc2O[C@@H]1CN(C)C(=O)c1ccncc1 was read as BoNT-F LC inh 0, Anthrax LF inh2 -7, MazEF act 4, BoNT-A LC inh2 0 and Autofluor counter 2974.
COCCn1c(C)cc2c(c1=O)C(c1ccco1)C(C#N)=C(N)O2 (stereo not given) was read as BoNT-F LC inh 2, Anthrax LF inh2 -7, MazEF act 7, BoNT-A LC inh2 2 and Autofluor counter 21595*.
Screening COc1ccc(CNC(=O)c2noc3c2CCCC3)cc1 returned BoNT-F LC inh -8, Anthrax LF inh2 0, MazEF act -3, BoNT-A LC inh2 -1 and Autofluor counter 11801.
`Cc1cccc(NC(=O)CCNC(=O)c2ccc(Br)cc2)c1C` gave BoNT-F LC inh -6, Anthrax LF inh2 -2, MazEF act -1, BoNT-A LC inh2 1 and Autofluor counter 2976.
Screening COC(=O)c1cccc(N(CC(=O)NC2CCCC2)C(=O)CCC(=O)Nc2cc(C)on2)c1 returned BoNT-F LC inh 4, Anthrax LF inh2 0, MazEF act 2, BoNT-A LC inh2 -1 and Autofluor counter 5542.
Screening CCn1[nH]c(=O)c(=Nc2c(C)n(C)n(-c3ccccc3)c2=O)cc1-c1ccc(Cl)cc1 returned BoNT-F LC inh 2, Anthrax LF inh2 0, MazEF act -2, BoNT-A LC inh2 2 and Autofluor counter 22167*.
For COc1cccc(C(=O)COC(=O)C2CC(=O)N(c3ccc(Oc4ccccc4OC)cc3)C2)c1 (stereo not given) the results were BoNT-F LC inh 12, Anthrax LF inh2 0, MazEF act 5, BoNT-A LC inh2 2 and Autofluor counter 5164.
Screening O=c1cc(C(F)(F)F)[nH]c(=S)n1-c1ccccc1 returned BoNT-F LC inh inconclusive, Anthrax LF inh2 -2, MazEF act 0, BoNT-A LC inh2 0 and Autofluor counter 3830.
For O=C(Nc1nccs1)[C@@H]1CC=C[C@@H]2CCN(Cc3ccccc3)C(=O)[C@@H]21 the results were BoNT-F LC inh -5, Anthrax LF inh2 2, MazEF act -1, BoNT-A LC inh2 0 and Autofluor counter 3744.
Screening CCOc1cc2c3c(c1)C1(Nc4ccccc4S1)C(=O)N3C(C)(C)CC2C (stereo not given) returned BoNT-F LC inh -3, Anthrax LF inh2 -2, MazEF act 10, BoNT-A LC inh2 inconclusive and Autofluor counter 23624*.
Screening C=CCOc1ccc(/C=C2\SC(=S)N(NS(=O)(=O)c3ccc(C)cc3)C2=O)cc1 returned BoNT-F LC inh inconclusive, Anthrax LF inh2 -16, MazEF act 1, BoNT-A LC inh2 3 and Autofluor counter 4370.
Screening O=C(Cn1cncn1)NCc1cccc2ccccc12 returned BoNT-F LC inh 1, Anthrax LF inh2 -2, MazEF act 3, BoNT-A LC inh2 inconclusive and Autofluor counter 22835*.
Screening O=C1Nc2ccccc2C(=O)N2c3ccccc3NC(=O)C12 (stereo not given) returned BoNT-F LC inh -8, Anthrax LF inh2 0, BoNT-A LC inh2 0 and Autofluor counter 5406.
O=C(NN=Cc1cc(Br)c(O)c(Br)c1)c1ccccc1NS(=O)(=O)c1cccs1 was read as BoNT-F LC inh 9, Anthrax LF inh2 -3, MazEF act 0, BoNT-A LC inh2 1 and Autofluor counter 4066.
Screening COc1ccc(-c2nnc3ccc(SC)nn23)cc1 returned BoNT-F LC inh 12, Anthrax LF inh2 -4, MazEF act 1, BoNT-A LC inh2 10 and Autofluor counter 17068*.
Screening CCOC(=O)N1CCC(NC(=O)c2oc3c(c2C)-c2[nH]ncc2CC3)CC1 returned BoNT-F LC inh -5, Anthrax LF inh2 -4, MazEF act 6, BoNT-A LC inh2 inconclusive and Autofluor counter 20954*.
O=C(Nc1nnc([C@@H]2C[C@H](O)[C@@H](CO)O2)s1)c1ccccc1Cl was read as BoNT-F LC inh -2, Anthrax LF inh2 -1, BoNT-A LC inh2 -1 and Autofluor counter 4150.
Cn1c(COc2ccccc2)nnc1SCC(=O)Nc1ccc2c(c1)OCO2 was read as BoNT-F LC inh 0, Anthrax LF inh2 0, MazEF act 3, BoNT-A LC inh2 0 and Autofluor counter 10530.
CC(C)S(=O)(=O)c1csc(NC(=O)Nc2ccc(Cl)cc2)c1 was read as BoNT-F LC inh 2, Anthrax LF inh2 inconclusive, MazEF act 1, BoNT-A LC inh2 5 and Autofluor counter 4010.
Screening CC(C)C12CN3CCN(CC(C3)C1O)C2 (stereo not given) returned BoNT-F LC inh -5, Anthrax LF inh2 -2, MazEF act 9, BoNT-A LC inh2 -2 and Autofluor counter 16737*.
For Cn1c(=O)c2c(nc(Br)n2Cc2ccccc2Cl)n(C)c1=O the results were BoNT-F LC inh 8, Anthrax LF inh2 -7, MazEF act 1, BoNT-A LC inh2 0 and Autofluor counter 4659.

Source: PubChem (several laboratories)
